Screening results (PubChem BioAssay)
MCL1-BIM inh: inhibitors of MCL1 binding to BIM-BH3, primary screen, biochemical, fluorescence polarization. Induced myeloid leukemia cell differentiation protein Mcl-1 (Homo sapiens), Q07820. GST-MCL1 / FITC-Bim-BH3 fluorescence polarization. inhibition, % at 10.9 µM. 0.68% of 320,000 active. AID 2057, 2009;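 active means inhibition above the mean inhibition of all tested compounds plus 3 SD, set per campaign, cut at about 40% in these data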;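 further: higher means more loss of mP so more displacement of Bim peptide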
Bcl-xL primary: inhibitors of human Bcl-xL, primary screen, biochemical, fluorescence polarization, HTS | inhibition, % at 10.9 µM | GST-Bcl-xL / FITC-Bim BH3 peptide fluorescence polarization | Bcl-2-like protein 1 (Homo sapiens), Q07817 | 0.7% of 320,000 active;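 active means inhibition above the mean of all tested compounds plus 3 SD, cutoff set per campaign, cut at about 30% in these data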;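 further: inhibitors lower millipolarization by displacing the labeled peptide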
IDE act: human IDE activators in live cells, primary screen, fluorescence polarization, HEK cells, FAbeta-B substrate. activation, % at 5.96 µM. FAbeta-B cleavage; 0% vehicle, 100% cell-free pure enzyme wells. 0.073% of 340,000 active;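 active means activation above the mean of all tested compounds plus 3 SD, set per screening campaign, cut at about 17% in these data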
MEX-5 binding: MEX-5 zinc finger RNA-binding disruptors – biochemical, C. elegans, fluorescence polarization, MLPCN library, primary screen; Zinc finger protein mex-5 (Caenorhabditis elegans), Q9XUB2; MEX-5/FITC-TCR2 RNA binding; stronger effect = lower value; 0.38% of 300,000 active; activity score (negative = inhibition of binding), % at 10 µM;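 active means inhibition past about -25% in most replicates, and total fluorescence under double the plate's negative control median, limit read from the data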
IDE cell inh: human IDE inhibitors in live cells, primary screen, fluorescence polarization, HEK cells, FAbetaB substrate | Insulin-degrading enzyme (Homo sapiens), P14735 | FAbetaB cleavage | inhibition, % at 5.59 µM | 0.41% of 320,000 active | AID 434962, 2010;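 active means percent inhibition above the average of all tested compounds plus 3 SD, set per screening campaign, cut at about 16% in these data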;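 further: IDE supplied by intact live HEK cells; FP after avidin binding of uncleaved biotin substrate so inhibition keeps polarization high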
GLD-1 TGE inh: GLD-1/TGE RNA complex disruptors, primary screen, biochemical, fluorescence polarization. purified GLD-1 + fluorescein TGE RNA. inhibition, % at 5.96 µM. 0.44% of 320,000 active;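 active means percent inhibition above a per-plate cutoff, the plate mean of test compounds plus 3 SD, cut at about 30% in these data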
Target sequence (Q17339 whole entry, looked up): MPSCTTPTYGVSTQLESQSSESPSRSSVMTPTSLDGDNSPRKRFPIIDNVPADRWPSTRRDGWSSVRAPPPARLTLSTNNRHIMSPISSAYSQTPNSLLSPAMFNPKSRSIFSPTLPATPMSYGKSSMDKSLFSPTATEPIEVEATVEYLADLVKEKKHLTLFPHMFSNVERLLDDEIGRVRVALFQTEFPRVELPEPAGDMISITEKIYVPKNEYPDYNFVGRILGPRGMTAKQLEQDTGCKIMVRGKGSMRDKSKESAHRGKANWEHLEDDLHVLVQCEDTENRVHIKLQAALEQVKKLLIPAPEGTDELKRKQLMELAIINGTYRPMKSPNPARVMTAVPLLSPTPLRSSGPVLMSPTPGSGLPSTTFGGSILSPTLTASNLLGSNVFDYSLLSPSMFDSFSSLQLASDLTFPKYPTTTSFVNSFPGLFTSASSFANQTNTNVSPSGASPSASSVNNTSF
A number is an active result; - = inactive; . = no result shown. The list is not random: actives were taken first. Their share in the collection is about 1.5%.

SMILES	MCL1-BIM inh	Bcl-xL primary	IDE act	MEX-5 binding	IDE cell inh	GLD-1 TGE inh
CCOC(=O)C1=C(c2ccccc2)NC(=O)NC1c1cc(Cl)c(O)c(OC)c1 (stereo not given)	-	-	-	-	-	-
COc1cc(S(=O)(=O)n2cnc(C)c2)ccc1Br	-	-	-	-	-	-
CCNC(=O)c1c(NC(=O)c2cc(-c3cc(C)cc(C)c3O)n[nH]2)sc2c1CCCC2	.	.	-	.	.	.
COc1ccc(CCNC(=O)COC(=O)C2CC2C)cc1OC (stereo not given)	-	-	21.6	.	-	-
O=C(COC(=O)CN1C(=O)NC2(CCCCC2)C1=O)Nc1cc(F)ccc1F	.	.	-	.	-	-
Cc1nn(-c2ccccc2)c(N2CCCC2)c1/C=N/NC(=O)c1cc(-c2cccnc2)nc2ccccc12	-	-	-	-28	-	-
CSC1=NSC2=NC(=O)/C(=C\c3cccs3)C(=N)N12	-	-	-	-	-	-
COC(=O)c1ccc(SCC(=O)NC2CCCCC2)c([N+](=O)[O-])c1	-	-	-	-	-	-
CN1CCCC1CCNc1ccc2sc3ccccc3c(=O)c2c1 (stereo not given)	-	32.9	-	-	-	38.5
Cc1ccc(N/C=C/C(=O)c2sc(-c3ccccc3)nc2C)cc1	-	-	-	-37.6	-	-
Cc1cc(NS(=O)(=O)c2ccc(NC(=S)NC(=O)/C=C/c3ccccc3)cc2)no1	-	-	-	-	-	-
CNCc1ccccc1Sc1ccc(O)c(O)c1	-	-	-	-54	-	-
CCN1CC=C2C(C#N)=C(N)C(C#N)(C#N)C(CCc3ccccc3)C2C1 (stereo not given)	182.8	155.3	-	.	-	109.5
O=Cc1ccc(C(=O)OCC(=O)NC(=O)Nc2ccccc2F)cc1	.	.	-	.	-	-
Cc1cc(Oc2ccc(C#N)cc2)nc(N2CCOCC2)n1	-	-	28	-	-	-
COC(=O)CCC(=O)OC1(C)C(=O)C2=CN(CCN3CCOCC3)C(c3ccc(OC)cc3)=CC2=C(Br)C1=O (stereo not given)	-	-	.	-	-	-
Cc1cccc(N2C(=O)C(O)=C(C(=O)c3cccs3)C2c2ccc(F)cc2)n1 (stereo not given)	-	-	-	-	-	-
O=C(COC(=O)c1ccccc1C(=O)N1CCN(c2ccccc2)CC1)Nc1ccccc1	-	-	-	-	-	-
O=c1c2ccccc2sc2ccc(NCCCN3CCOCC3)cc12	-	-	-	-	-	36.4
CCCSc1nc2sc3c(c2c(=O)[nH]1)CCN(Cc1ccccc1)C3	-	-	-	-	-	-
Cc1ccccc1CC(=O)Nc1ccc(C(=O)N2CCCC2)cc1	-	-	-	-	-	-
CCc1nn(CC(=O)NCCc2ccc(OC)cc2OC)c(=O)c2cc3occc3n12	-	-	-	-	-	-
Cc1nc(S(=O)(=O)N(C)c2ccccc2)c(C#N)c(C)c1Cl	-	31.2	-	-	-	-
O=C(O)c1ccc(-c2ccc(/C=C3\NC(=O)N(Cc4ccc(Cl)cc4)C3=O)o2)cc1Cl	.	.	-	-31.9	.	.
COc1cccc(=O)c2c(C)oc(C)c12	-	-	-	-70.7	-	-
SMILES	MCL1-BIM inh	Bcl-xL primary	IDE act	MEX-5 binding	IDE cell inh	GLD-1 TGE inh
O=C(O)CCCNc1cc(N2CCC3(CC2)OCCO3)c2noc3c2c1C(=O)c1ccccc1-3	90	71	.	.	-	-
N#CC1=C(N)OC2=C(CC/C2=C\c2ccccc2)C1c1ccccc1 (stereo not given)	-	-	-	-	-	41
O=C(CN1CCc2ccccc21)NC(=O)NC1CCCCC1	-	-	-	-	-	-
COCCN(C(=O)CCC(=O)Nc1ccccn1)C(C(=O)NCCC(C)C)c1ccc(F)cc1 (stereo not given)	-	-	-	-	-	-
CCCCCCCNC(=O)C1(CC2CC(c3cccc(Br)c3)=NO2)CCNCC1 (stereo not given)	-	-	19.0	-	-	-
CCc1ccc(N(CC(=O)NC2CCCCC2)C(=O)CCC(=O)Nc2ccccn2)cc1	-	-	-	-	-	-
CCN(CC)CCNC(=O)CS(=O)Cc1nc(-c2ccccc2Cl)oc1C (stereo not given)	-	-	17.7	-	-	-
CCCN1CC=C2C(C#N)=C(N)C(C#N)(C#N)C(c3cccc(OC)c3OC)C2C1 (stereo not given)	139.9	128.8	-	-67.1	-	103.7
O=c1cc(CN2CCN(c3ccc(F)cc3)CC2)nc2sccn12	-	34.1	-	-	-	-
O=C(NNC(=O)c1ccccc1O)c1ccc(S(=O)(=O)Nc2ccccc2F)cc1	-	-	-	-25.9	-	-
NS(=O)(=O)c1ccc(CCNC(=O)C2Cc3ccccc3CN2C(=O)c2ccco2)cc1 (stereo not given)	-	-	-	-	-	-
CCOCCCNC(=O)/C(C#N)=C/c1ccc([N+](=O)[O-])o1	-	33.9	-	-	-	45.6
CN1CCC(=NNC(=O)CN(c2ccc([N+](=O)[O-])cc2)S(=O)(=O)c2ccccc2)CC1	-	-	-	-	-	-
COc1ccc(Sc2ccccc2CN(C)C)cc1OC	-	-	-	-	-	-
COc1cccc(OC)c1OCc1cc(C2C3CCCC=C3C(C#N)=C(N)C2(C#N)C#N)c(C)cc1C (stereo not given)	-	-	-	-	-	-
COc1cc(/C=C2/SC(=S)N(Cc3ccccc3)C2=O)ccc1OCC(=O)O	-	-	-	-	-	-
COC(=O)COc1ccc(S(=O)(=O)NCc2ccc3c(c2)OCO3)cc1	-	-	-	-	-	-
COc1ccccc1N1CCN(C(=O)Cn2nc3n(C)c4ccccc4n3c(=O)c2=O)CC1	-	-	.	-	-	31
CN=Cc1nc(-c2ccccc2)oc1O	-	-	-	-	-	-
Cc1ccc2nc(N(CCCN(C)C)C(=O)c3ccc(S(=O)(=O)N4CCCCCC4)cc3)sc2c1	-	-	-	-	-	-
OCCN(CCO)c1nc(N2CCCCC2)c2nc(N(CCO)CCO)nc(N3CCCCC3)c2n1	.	.	-	.	-	154.9
Cc1ccc(-c2nc(C=Nc3ccc(O)cc3)c(O)o2)cc1	.	.	-	-37	.	.
O=C(Cc1ccccc1F)N1CCN(S(=O)(=O)c2ccc(Cl)cc2)CC1	-	-	-	.	-	-
CCOc1cc(/C=C2\SC(=Nc3ccc(CC)cc3)NC2=O)ccc1OCC(=O)O	-	-	-	-44	-	-
CN1CCc2c(sc(NC(=O)Cc3ccccc3)c2C(N)=O)C1	-	-	-	-	-	-
COC(=O)c1ccc2c(=O)n(CCCCCC(=O)O)c(=S)[nH]c2c1	-	-	-	-	-	-
COc1cccc(NC(=O)COC(=O)c2ccccc2C(=O)N2CCN(c3ccccc3)CC2)c1	49.7	48.5	-	-	-	43.5
CCCCn1c(-c2cccc(Br)c2)nc2cc3[nH]c(=O)c(C(C)C)nc3cc21	-	31	-	-	-	-
